In PubChem BioAssay AID1259415 (National Center for Advancing Translational Sciences (NCATS), 2018):
Where “and” joins values, the source holds several entries; their conditions need not be identical. Equal values may be shown once. Hit rate of the full screen: of about 410,000 compounds, about 18,000 (4.4%) were called active. Not shown: some 7% with an inconclusive outcome. The sample holds actives, similar compounds and a random draw of the others, so the mix is not that of the screen. Values without a mark were called inactive. Rule as the data show it: active = activity change below about -60%; inconclusive = no clear call, values can overlap the other calls; inactive = above about -39%.

experiment: qHTS Assay for inhibitors of the human cytomegalovirus (HCMV); conditions: HFF cells, HCMV-luciferase reporter, 72 h; at 57.5 µM; hits give low values
Summary of the method: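 HFF cells seeded 16 h at 37C, treated with compounds, infected with luciferase-reporter HCMV at MOI 1 PFU/cell; luciferase read at 72 h post infection, normalized to buffer-only and Salinomycin controls.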
% is scaled to controls: 0 for no effect and ±100 for the full control effect.

SMILES	activity change, negative = inhibition
COc1ccc2c(c1)CC[C@@H]1[C@@H]2CC[C@]2(C)C(=O)CC[C@@H]12	-18.8%
Cc1ccc(OCC(O)CN2CCN(CC(O)COc3ccc(C)cc3Cl)CC2)c(Cl)c1 (centres undefined)	-4.14%
Cc1cc(C)cc(NC(=O)CCS(=O)(=O)c2cc3c4c(c2)CCN4C(=O)CC3)c1	-0.0143%
Cn1nnc2c(N3CCN(c4ccccc4)CC3)ncnc21	-1.12%
COc1ccc(CNC(=O)/C(C#N)=C/c2cccc(OC)c2OC)cc1	-83.6% (active)
CC(C)NC(=O)c1nnc2n1CCN(C(=O)C1(c3ccc(Cl)cc3)CCCC1)C2	-2.1%
COCCNc1nc(-n2nc(C)cc2C)nc2sc3c(c12)CCCC3	-6.15%
COc1ccc(N2CCN(C(=O)CCSCc3ccccc3F)CC2)cc1	-16.4%
COc1ccc(NC(=O)N2CCCn3nc(C)cc32)cc1OC	9.12%
CCN1C(=O)c2ccccc2Sc2ccc(NC(=O)Cc3ccc(OC)cc3)cc21	11.2%
Cc1ccccc1CS(=O)(=O)CC1Nc2ccc(C(=O)NCc3ccc(Cl)cc3)cc2NC1=O (centres undefined)	2.23%
COc1ccc(-n2c(=O)c3sc4ccccc4c3n(CC(=O)Nc3cccc(C)c3)c2=O)cc1	11.4%
Cc1ccccc1-c1nc(SCC(=O)N(C)c2ccccc2)c2c(=O)n(C)c(=O)n(C)c2n1	27.2%
Cc1cccc(NS(=O)(=O)c2ccc(C)c(C(=O)NCC(c3ccccc3)N(C)C)c2)c1 (centres undefined)	-101% (active)
CCNS(=O)(=O)c1cc(-c2nnc(Nc3cccc(C(F)(F)F)c3)c3ccccc23)ccc1C	34.1%
O=c1[nH]c2cc(Br)ccc2n2cccc12	-16.7%
Cn1c(=O)c2[nH]c(NCC3CCCO3)nc2n(-c2ccccc2)c1=O (centres undefined)	-3.27%
CSc1nc(-c2ccccc2)nc(C(Cl)Cl)n1	-99.4% (active)
CC(C)CNc1cccc2c1S(=O)(=O)N[C@H](CC(C)C)CO2	-24.9%
Cc1ccc(-n2c(C)cc(C(=O)CSc3nnc4ccccn34)c2C)cc1	-86.1% (active)
C=CCOC(=O)C1=C(C)NC(C)=C(C(=O)OCC=C)C1c1cccs1	-12.1%
O=C(Nc1ccc(-c2csc(Nc3cccc(C(F)(F)F)c3)n2)cc1)c1cccc(C(F)(F)F)c1	-66.8% (active)

SMILES	activity change, negative = inhibition
Cc1cc(NS(=O)(=O)c2ccc3oc(=O)c4ncn(C)c4c3c2)ccc1Br	-24.9%
O=C(NCc1ccco1)/C(=C/c1cccc([N+](=O)[O-])c1)NC(=O)c1ccco1	20.5%
Cn1c(=O)n(C)c2cc(NS(=O)(=O)c3ccc(F)cc3)ccc21	1.03% and 221%
NS(=O)(=O)c1ccc(NC(=O)C(=O)Nc2ccc3nc4n(c(=O)c3c2)CCCCC4)cc1	13.4%
c1ccc2cc3c(NCCN4CCOCC4)ccnc3cc2c1	-98.8% (active)
Cc1nc(SCC(=O)Nc2ccc(C(=O)O)cc2)n[nH]1	-2.57%
Cc1ccc(-n2c(C)nnc2SCC(=O)NC2CC2)cc1	17.2%
Fc1ccc(CN2CCc3nc(Nc4ccccc4)ncc3C2)cc1F	-18.4%
CCC(=O)Nc1cccc(-c2nc3cc(C)ccc3o2)c1	103%
CC(C)(c1ccccc1)c1ccc(OCCN)cc1	-107% (active)
CCOc1ccc(CCNC(=O)c2cc3c(=O)n(C)c4ccccc4c3n2C)cc1	-15.3%
COc1ccc(Nc2ncnc3ccc(Br)cc23)c(OC)c1	-98.7% (active)
COc1ccc2oc(=O)c(-c3cn4c(n3)sc3cc(OC)ccc34)cc2c1	-16.2%
CC1CCN(C(=O)c2cccc(S(=O)(=O)N3CCCc4ccccc43)c2)CC1	-31.3%
Cc1ccc(-c2nnn(CC(=O)N(Cc3ccco3)C(C(=O)NC(C)(C)C)c3ccncc3)n2)o1 (centres undefined)	9.51%
Cc1sc2ncn(CC(=O)N3CCN(c4ccc(F)cc4)CC3)c(=O)c2c1S(=O)(=O)N1CCN(c2ncccn2)CC1	-4.66%
CCn1c2ccccc2c2cc(NC(=O)COc3ccc(C)cc3C)ccc21	-8.23%
OCC1(Cc2ccccc2C(F)(F)F)CCN(Cc2ccncc2)CC1	71%
COc1cc(C(=O)Nc2ccc(OCc3cc(=O)n4ccc(C)cc4n3)cc2)cc(OC)c1OC	58.3%
CC(NCC(=O)Nc1ccccc1C(=O)NC1CC1)c1ccccc1Cl (centres undefined)	-103% (active)
COc1ccccc1N1CCC(N2CCN(CC(C)(C)C)C(CCO)C2)CC1 (centres undefined)	33.4%
Cc1cc(C)cc(NC(=O)CCN2C(=O)c3ccccc3C2=O)c1	-12.5%
